Vif-A3F inh: blocks the Vif interaction with APOBEC3F. HeLa A3F-eYFP + Vif (tagged APOBEC3F with the HIV-1 protein that degrades it), YFP fluorescence increase. Potency, µM (titrated, usually from 46.1 µM). actives 0.2% (n = 390,000). AID 602313; further: nearly all actives have a fitted effect of over 65% in size
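Fluorescence increase (Ex 488/Em 500-530) after overnight compound treatment at 37 deg C flags inhibition of Vif-driven A3F-eYFP loss in stable HeLa A3F-eYFP/Vif cells seeded overnight beforehand.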
Tb PGK inh: inhibitors of T. brucei phosphoglycerate kinase; P07378; PGK/GAPDH coupled, Kinase-Glo luminescence, 60 min; Potency, µM (titrated, usually from 57.5 µM), usual class: inhibitors; actives 0.043% (n = 380,000); further: nearly all actives have a fitted effect of over 60% in size
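Luminescent ATP detection (Kinase-Glo Plus) follows a 60-minute room-temperature incubation, with wells lacking PGK as controls. Buffer: 100 mM TEA (pH 7.6), 5 mM MgCl2, 0.01% Tween-20. Coupling enzyme GAPDH (100 nM final) supplies unstable 1,3-BPG in-well.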
IDH1 R132H inh: blocks human mutant IDH1 R132H enzyme | O75874 | Potency, µM (titrated, usually from 76.6 µM), usual class: inhibitors | actives 0.093% (n = 390,000) | AID 602179 | IDH1-R132H enzyme, NADPH consumption, diaphorase/resazurin fluorescence; further: nearly all actives have a fitted effect of over 65% in size
Target sequence (O75874 whole entry R132H, stated change not applied): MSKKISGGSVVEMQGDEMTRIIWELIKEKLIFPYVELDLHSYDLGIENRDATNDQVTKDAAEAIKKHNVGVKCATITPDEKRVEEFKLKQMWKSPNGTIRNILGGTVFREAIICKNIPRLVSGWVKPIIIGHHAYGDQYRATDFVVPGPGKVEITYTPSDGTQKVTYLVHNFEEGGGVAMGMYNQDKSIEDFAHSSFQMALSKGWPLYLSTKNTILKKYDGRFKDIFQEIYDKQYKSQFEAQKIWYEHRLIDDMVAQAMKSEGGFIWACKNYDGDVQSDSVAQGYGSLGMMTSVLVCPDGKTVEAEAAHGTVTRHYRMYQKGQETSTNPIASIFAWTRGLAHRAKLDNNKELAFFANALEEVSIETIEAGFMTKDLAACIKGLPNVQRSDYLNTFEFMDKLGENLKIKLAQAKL
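IDH1-R132H (0.5 ug/mL dispensed) in pH 7.5 Tris buffer was preincubated 30 min with compound, then given a substrate mix of 0.016 mM NADPH and 2 mM alpha-KG for 80 min at room temperature; remaining NADPH was read by diaphorase/resazurin fluorescence.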
Vif-A3G inh: blocks the Vif interaction with human APOBEC3G. Q9HC16. HeLa A3G-eYFP + Vif (tagged APOBEC3G with the HIV-1 protein that degrades it), YFP fluorescence, overnight. Potency, µM (highest dose often 46.1 µM), most hits filed as inhibitors. actives 0.076% (n = 410,000). AID 602310; further: nearly all actives have a fitted effect of over 60% in size
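Read-out is eYFP fluorescence (Ex 488/Em 500-530) from Vif-expressing HeLa A3G-eYFP cells; more signal means A3G escaped Vif-mediated degradation. Cells plated overnight, compound pinned in, incubated overnight at 37 deg C.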
Pin1 inh: blocks the human prolyl isomerase Pin1. Q13526. Pin1 FP peptide displacement, HiFluor488, 10 min. Potency, µM (titrated, usually from 115 µM), usual class: inhibitors. actives 0.009% (n = 390,000). AID 504891; active means well fitted inhibition curve with a large enough effect in the polarisation, with a control signal flat, not every such curve was filed as active; inconclusive means small, poorly fitted or top-dose-only effect, or effect the other way, or a change in a side signal; inactive means no such curve, though single readings can be large or run the other way; the % refers to the polarisation
Target sequence (Q13526 whole entry, looked up): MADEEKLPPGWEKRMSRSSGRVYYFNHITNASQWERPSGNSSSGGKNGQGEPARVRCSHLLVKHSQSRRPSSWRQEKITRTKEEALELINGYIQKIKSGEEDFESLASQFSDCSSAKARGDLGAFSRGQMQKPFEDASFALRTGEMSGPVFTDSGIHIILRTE
LDHA block: inhibitors of human lactate dehydrogenase A | actives 0.15% (n = 480,000) | purified LDHA, NADH/diaphorase-resazurin fluorescence; hits give low values | activity change, % (values are at about 110 or 230 µM); in the data active means activity change below about -30%; inconclusive means mostly about -25% to -30%
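Enzyme activity of human lactate dehydrogenase 5 (2 nM; 0.06 mM NADH, 0.2 mM pyruvate, 5 min, RT) is measured via a resazurin/diaphorase fluorescence readout of residual NADH.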
Of the large screens only hits and unclear results are named; the others gave an inactive call. This is a sample that favours compounds with a hit; in the whole collection about 0.49% have one here. Unless noted, the call rests on the fitted dose curve; in most records, active means well fitted curve in the direction sought with a large enough effect; inconclusive means small, poorly fitted or top-dose-only effect, or another doubt; inactive means no such curve, though single readings can be large; an effect the other way counts as inactive or inconclusive.

COc1ccc(NC(=S)N=Nc2c(O)[nH]c3ccccc23)cc1	Vif-A3F inh inconclusive
CCOc1ccc(N(C(=O)Cn2nnc3ccccc32)C(C(=O)NCc2ccccc2)c2ccc(OC)cc2)cc1 (configuration not stated)	none
O=C1C=CC(=O)c2c(O)c(CO)c(CO)c(O)c21	Tb PGK inh 8.9µM (no result: Pin1 inh)
CCCCOC(=O)C(C)Oc1ccc2c(=O)c(Oc3ccc(OC)cc3)coc2c1 (configuration not stated)	none (no result: Vif-A3F inh, Tb PGK inh, IDH1 R132H inh, Vif-A3G inh, Pin1 inh)
CC1CCC(=NO)CC1 (configuration not stated)	none (no result: Vif-A3F inh, Tb PGK inh, IDH1 R132H inh, Vif-A3G inh, Pin1 inh)
COc1ccc(-c2c3c(=O)n(C)c(=O)n(C)c3c3n2CCOC3c2coc3ccccc3c2=O)cc1 (configuration not stated)	none (no result: Vif-A3F inh, Tb PGK inh, IDH1 R132H inh, Vif-A3G inh, Pin1 inh)
CCCSc1nnc(N2C(=O)C(O)=C(C(=O)c3ccco3)C2c2ccccc2F)s1 (configuration not stated)	Vif-A3F inh 3.2µM, Vif-A3G inh inconclusive, Pin1 inh inconclusive
CCOC(=O)c1c(-c2ccccc2)csc1NC(=O)/C(C#N)=C\c1ccc(O)c(OC)c1	Vif-A3F inh inconclusive, Vif-A3G inh inconclusive, Pin1 inh inconclusive
COc1ccc(Nc2cc(C)nc3nc(-c4ccc(Cl)cc4)nn23)c(OC)c1	none (no result: Vif-A3F inh, Tb PGK inh, IDH1 R132H inh, Vif-A3G inh, Pin1 inh)
O=S(=O)(NCCO)c1cc(Br)ccc1Br	none (no result: Vif-A3F inh, Tb PGK inh, IDH1 R132H inh, Vif-A3G inh, Pin1 inh)
COc1ccc(OC)c(NC(=O)c2cc(-c3cc(C)c(C)cc3O)n[nH]2)c1	Vif-A3F inh inconclusive
CCn1c(=O)c2cc(C(=O)N(C)c3ccccc3C)sc2c2ccccc21	none (no result: Vif-A3F inh, Tb PGK inh, IDH1 R132H inh, Vif-A3G inh, Pin1 inh)
COc1cc(/C=C2/C(C)=C(C#N)c3nc(N)c(C#N)c(C)c32)ccc1OCC(=O)O	none
CCCN(CCC)C(=O)c1cc2sc3ccccc3c2s1	none (no result: Vif-A3F inh, Tb PGK inh, IDH1 R132H inh, Vif-A3G inh, Pin1 inh)
CCOc1ccccc1Oc1coc2cc(OC(=O)c3ccc4c(c3)OCO4)ccc2c1=O	LDHA block -31 (no result: Vif-A3F inh, Tb PGK inh, IDH1 R132H inh, Vif-A3G inh, Pin1 inh)
O=C(CC1CCCC1)NCCC1CCN(C(=O)NC2CCCCC2)CC1	none (no result: Vif-A3F inh, Tb PGK inh, IDH1 R132H inh, Vif-A3G inh, Pin1 inh)
COc1ccc(OC)c(NC(=O)c2cc(-c3cc(C)cc(C)c3O)n[nH]2)c1	Vif-A3F inh 11µM
O=C1N/C(=N\S(=O)(=O)c2ccccc2)S/C1=C\c1cc([N+](=O)[O-])ccc1O	Vif-A3F inh inconclusive, Pin1 inh inconclusive, LDHA block -36
O=C(Nc1nnc(-c2ccc3c(c2)CCCC3)o1)c1c(F)cccc1F	Vif-A3F inh 25µM (no result: Pin1 inh)
CNc1c(NS(=O)(=O)c2ccc(C)c(C)c2)c(=O)oc2ccccc12	none (no result: Vif-A3F inh, Tb PGK inh, IDH1 R132H inh, Vif-A3G inh, Pin1 inh)
COc1ccc(/C=C2\SC(N)=NC2=O)cc1Br	none
CSc1nnc(N2C(=O)C(O)=C(C(=O)c3ccco3)C2c2ccccc2F)s1 (configuration not stated)	Pin1 inh inconclusive
COCCOc1nc2c(c(=O)n(C)c(=O)n2C)n1Cc1ccccc1	none (no result: Vif-A3F inh, Tb PGK inh, IDH1 R132H inh, Vif-A3G inh, Pin1 inh)
COc1ccc(Cl)cc1N(C(=O)c1ccco1)C(C(=O)NC1CCCC1)c1ccco1 (configuration not stated)	none
CCOC(=O)c1c(-c2ccc(C)cc2)csc1NC(=O)/C(C#N)=C/c1ccc(O)c(OC)c1	Vif-A3F inh inconclusive, Vif-A3G inh 10µM, Pin1 inh inconclusive
COc1cc(/C=C2\SC(N)=NC2=O)cc(Cl)c1O	Vif-A3F inh 11µM, Pin1 inh inconclusive
Cc1ccsc1/C=N/Nc1nc(=O)[nH]nc1C	Vif-A3F inh inconclusive, Tb PGK inh 28µM
CCN(CC)CC(O)COc1ccc2c(c1)c(C(C)=O)c(C)n2CC (configuration not stated)	none (no result: Vif-A3F inh, Tb PGK inh, IDH1 R132H inh, Vif-A3G inh, Pin1 inh)
O=[N+]([O-])c1ccccc1S(=O)(=O)N1CCN(C2CCN(Cc3ccccc3)CC2)CC1	LDHA block -34
COc1ccc2c(C)c(CC(=O)NCc3ccco3)c(=O)oc2c1OC	none (no result: Vif-A3F inh, Tb PGK inh, IDH1 R132H inh, Vif-A3G inh, Pin1 inh)
COCCOc1nc2c(c(=O)n(C)c(=O)n2C)n1C(C)c1ccccc1 (configuration not stated)	LDHA block -36 (no result: Vif-A3F inh, Tb PGK inh, IDH1 R132H inh, Vif-A3G inh, Pin1 inh)
COc1cccc(OC)c1C(=O)C1CC(=O)Nc2c1c(C)nn2-c1cccc(C)c1C (configuration not stated)	none (no result: Vif-A3F inh, Tb PGK inh, IDH1 R132H inh, Vif-A3G inh, Pin1 inh)
O=C1N/C(=N\S(=O)(=O)Cc2ccccc2)S/C1=C/c1cc([N+](=O)[O-])ccc1O	Pin1 inh inconclusive, LDHA block -37
Cc1ccc(C(C(=O)NC2CCCC2)N(Cc2ccc3c(c2)OCO3)C(=O)Cc2cccs2)cc1 (configuration not stated)	none

Bioassay records deposited in PubChem by National Center for Advancing Translational Sciences (NCATS).
